Test results as given in PubChem BioAssay (Tox21).
Results filed as inconclusive are left out. Activity calls are given as the source filed them. Unless noted, calls follow the shape of the dose curve; as a rule, active = well fitted curve in the direction sought with a large enough effect in the repeat runs; inconclusive = weak or mixed curves; inactive = no such curve, though single readings can be large; an effect the other way counts as inactive or inconclusive.

Experiments:
[1] = qHTS assay to identify small molecule agonists of the TGF-beta/Smad signaling pathway (AID 1346859; active = well fitted activation curve with a large enough effect in the signal ratio in the repeat runs, not every such curve was filed as active; the % refers to the signal ratio; also: series mostly up to about 77 µM)
Procedure, shortened: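 Each well held 4,000 SBE-bla HEK 293T cells incubated overnight before compound addition; 5 hr later the cleavable FRET substrate went on for 2 hr at room temperature, and fluorescence was read at two emissions.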

[2] = biological target: Thyrotropin-releasing hormone receptor (Homo sapiens) (UniProt P34981); experiment: qHTS assay to identify small molecule antagonists of the thyrotropin-releasing hormone receptor (TRHR) signaling pathway (AID 1346877; active = well fitted inhibition curve with a large enough effect in the repeat runs, not every such curve was filed as active; also: series mostly up to about 51 µM)
Procedure, shortened: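 Screening used HEK293 cells engineered with TRHR, with a brief 5 min room-temperature compound exposure preceding addition of TRH to 1 nM. The read-out was kinetic calcium-dye fluorescence, concentration-response from 15 doses in triplicate.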

[3] = biological target: Thyrotropin-releasing hormone receptor (Homo sapiens) (UniProt P34981); experiment: qHTS assay to identify small molecule agonists of the thyrotropin-releasing hormone receptor (TRHR) signaling pathway (AID 1346891; calls by dose curve; also: series mostly up to about 58 µM)
Procedure, shortened: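 Screening of agonists relied on calcium signalling in HEK293 cells expressing human TRHR: dye loading 2 h at 37 °C preceded compound addition and a 3-min fluorescence time course.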

[4] = Human pregnane X receptor (PXR) small molecule agonists, qHTS cell viability counter screen (AID 1346977); also: nearly all actives have a fitted effect of over 50% in size
Procedure, shortened: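 Tox21 qHTS format; PXR-Luc HepG2, 2,000/well, charcoal-stripped FBS 5%. Cpd exposure 24hr. Read: CellTiter-Fluor fluorescence, multiplexed with luciferase.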

[5] = Caspase-3/7 induction in HepG2 cells by small molecules, qHTS assay (AID 1346978); also: nearly all actives have a fitted effect of over 15% in size
Procedure, shortened: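 Wild-type HepG2 cells, 2,000/well, settled 5 hr at 37 C and 5% CO2, then compound-treated for 17 hr; caspase-3/7 activity read by luminescent Caspase-Glo 3/7 after 30 min at room temperature.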

[6] = Caspase-3/7 induction in CHO-K1 cells by small molecules, qHTS cell viability counter screen (AID 1346979); also: nearly all actives have a fitted effect of over 35% in size
Procedure, shortened: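 CellTiter-Fluor viability check, qHTS format: wild-type CHO-K1, 16hr compound treatment, 1hr reagent incubation, fluorescence read.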

[7] = Caspase-3/7 induction in CHO-K1 cells by small molecules, qHTS assay (AID 1346980); also: nearly all actives have a fitted effect of over 15% in size
Procedure, shortened: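 Wild-type CHO-K1 cells exposed to compounds for 17hr at 37 C, 5% CO2. Caspase-3/7 activity then measured by Caspase-Glo 3/7 luminescence after 30min at room temperature.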

[8] = Caspase-3/7 induction in HepG2 cells by small molecules, qHTS cell viability counter screen (AID 1346981); also: series mostly up to about 92 µM; nearly all actives have a fitted effect of over 30% in size
Procedure, shortened: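 Multiplexed with the caspase-3/7 assay: HepG2 cells, 16 hr compound treatment, CellTiter-Fluor viability detection by fluorescence.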

[9] = biological target: Nuclear receptor subfamily 1 group I member 2 (Homo sapiens) (UniProt O75469); experiment: Human pregnane X receptor (PXR) small molecule agonists, qHTS assay (AID 1346982); also: nearly all actives have a fitted effect of over 35% in size
Procedure, shortened: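 We seeded PXR-Luc HepG2 cells in assay medium containing 5% charcoal-stripped FBS, added compounds 5 hr later, incubated 24 hr, and read luminescence with ONE-Glo reagent.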

[10] = biological target: Nuclear receptor subfamily 1 group I member 2 (Homo sapiens) (UniProt O75469); experiment: CYP3A4 induction through human pregnane X receptor (PXR) by small molecules, qHTS assay (AID 1346984); also: nearly all actives have a fitted effect of over 40% in size
Procedure, shortened: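 qHTS, concentration-response format: HepG2 DPX-2 line, PXR/CYP3A4-luc. Exposure 24 h, 37C. Substrate Luciferin-IPA 3uM final, 3 h. Detection One-Glo, 30 min RT.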

[11] = biological target: Nuclear receptor subfamily 1 group I member 2 (Homo sapiens) (UniProt O75469); experiment: Human pregnane X receptor (PXR) activation by small molecules, qHTS assay (AID 1346985); also: nearly all actives have a fitted effect of over 40% in size
Procedure, shortened: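 DPX-2 cells (HepG2 co-transfected with a PXR response element and a CYP3A4-promoter luciferase construct) were seeded at 2,000 per well, rested 5 hr at 37C, then exposed to DMSO-dissolved compounds for 24 hr. Activation was read as luciferase luminescence.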

[12] = biological target: Cytochrome P450 2D6 (Homo sapiens) (UniProt P10635); experiment: Cytochrome P450 Family 2 Subfamily D Member 6 (CYP2D6) small molecule antagonists: luciferase reporter qHTS assay (AID 1671196); also: nearly all actives have a fitted effect of over 50% in size; also: potency is read from the fitted curve at half-maximal effect; as to activity change, negative = inhibition: series mostly up to about 120 µM
Procedure, shortened: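 Luminescence (RLU), read 20 min after detection reagent, indicated CYP2D6 conversion of proluciferin to luciferin during a 1 h NADPH-dependent reaction at room temperature.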

[13] = biological target: Cytochrome P450 2C9 (Homo sapiens) (UniProt P11712); experiment: Cytochrome P450 Family 2 Subfamily C Member 9 (CYP2C9) small molecule antagonists: luciferase reporter qHTS assay (AID 1671198); also: series mostly up to about 120 µM; nearly all actives have a fitted effect of over 50% in size
Procedure, shortened: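 P450-Glo proluciferin substrate with CYP2C9 enzyme; 10 min RT preincubation, then NADPH regeneration 1 h at 37C; luciferin detection reagent 20 min RT, luminescence in relative luminescence units.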

[14] = biological target: Cytochrome P450 1A2 (Homo sapiens) (UniProt P05177); experiment: Cytochrome P450 Family 1 Subfamily A Member 2 (CYP1A2) small molecule antagonists: luciferase reporter qHTS assay (AID 1671199); also: nearly all actives have a fitted effect of over 50% in size; also: potency is read from the fitted curve at half-maximal effect; as to activity change, negative = inhibition: series mostly up to about 120 µM
Procedure, shortened: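 CYP1A2 turnover of a luminogenic substrate was quantified after 1 h with NADPH regeneration at room temperature. Furafylline served as positive control.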

[15] = biological target: Voltage-gated inwardly rectifying potassium channel KCNH2 (Homo sapiens) (UniProt Q12809); experiment: Human Ether-a-go-go-Related Gene (hERG) channel small molecule antagonists: fluorescence cell-based qHTS assay (AID 1671200)
Procedure, shortened: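 Kinetic two-minute fluorescence traces, sampled at 1 s, were collected following thallium stimulus of U2OS cells (1000 per well) that had been cultured overnight at 37 C and loaded with FluxOR II.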

[16] = biological target: Cytochrome P450 3A4 (Homo sapiens) (UniProt P08684); experiment: Cytochrome P450 Family 3 Subfamily A Member 4 (CYP3A4) small molecule antagonists: luciferase reporter qHTS assay (AID 1671201); also: nearly all actives have a fitted effect of over 50% in size; also: potency is read from the fitted curve at half-maximal effect; as to activity change, negative = inhibition: series mostly up to about 120 µM
Procedure, shortened: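 Proluciferin-to-luciferin conversion by CYP3A4, NADPH-regenerated, 1 h RT; luminescence read as RLU. Ketoconazole as control.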

[17] = qHTS assay to identify small molecule agonists of the TGF-beta/Smad signaling pathway - cell viability counter screen (AID 1346829); also: top concentration of the series differs between compounds; nearly all actives have a fitted effect of over 45% in size
Procedure, shortened: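 Same-well cytotoxicity: CellTiter-Glo added after the 2 hr room-temperature beta-lactamase substrate step, luminescence measured 30 min later; cells had 5 hr of compound at 37 C.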

[18] = biological target: Cytochrome P450 2C19 (Homo sapiens) (UniProt P33261); experiment: Cytochrome P450 Family 2 Subfamily C Member 19 (CYP2C19) small molecule antagonists: luciferase reporter qHTS assay (AID 1671197); also: nearly all actives have a fitted effect of over 65% in size; also: potency is read from the fitted curve at half-maximal effect; as to activity change, negative = inhibition: series mostly up to about 120 µM
Procedure, shortened: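 Quantitative high-throughput screen of the Tox21 library using CYP2C19 with proluciferin substrate. Reaction: NADPH regeneration, 37C, 1 h, after 10 min compound preincubation at room temperature. Readout: luminescence.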
% is scaled to controls: 0 for no effect and ±100 for the full control effect.

Chain of Cytochrome P450 3A4 (Homo sapiens) (P08684 whole entry, looked up): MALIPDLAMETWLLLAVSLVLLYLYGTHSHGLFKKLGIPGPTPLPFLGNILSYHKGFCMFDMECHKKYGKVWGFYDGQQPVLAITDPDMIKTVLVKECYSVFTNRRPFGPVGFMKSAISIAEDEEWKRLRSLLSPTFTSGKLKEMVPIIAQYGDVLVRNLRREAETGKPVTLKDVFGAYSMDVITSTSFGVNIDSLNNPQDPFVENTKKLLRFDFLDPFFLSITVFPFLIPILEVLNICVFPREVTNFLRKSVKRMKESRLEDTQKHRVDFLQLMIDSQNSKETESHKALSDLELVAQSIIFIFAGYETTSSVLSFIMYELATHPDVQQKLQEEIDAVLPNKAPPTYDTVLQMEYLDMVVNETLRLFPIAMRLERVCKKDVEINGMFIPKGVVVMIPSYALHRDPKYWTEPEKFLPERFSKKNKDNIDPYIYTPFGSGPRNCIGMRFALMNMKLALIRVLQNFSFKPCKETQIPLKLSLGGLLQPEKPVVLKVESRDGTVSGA
Chain of Thyrotropin-releasing hormone receptor (Homo sapiens) (P34981 whole entry, looked up): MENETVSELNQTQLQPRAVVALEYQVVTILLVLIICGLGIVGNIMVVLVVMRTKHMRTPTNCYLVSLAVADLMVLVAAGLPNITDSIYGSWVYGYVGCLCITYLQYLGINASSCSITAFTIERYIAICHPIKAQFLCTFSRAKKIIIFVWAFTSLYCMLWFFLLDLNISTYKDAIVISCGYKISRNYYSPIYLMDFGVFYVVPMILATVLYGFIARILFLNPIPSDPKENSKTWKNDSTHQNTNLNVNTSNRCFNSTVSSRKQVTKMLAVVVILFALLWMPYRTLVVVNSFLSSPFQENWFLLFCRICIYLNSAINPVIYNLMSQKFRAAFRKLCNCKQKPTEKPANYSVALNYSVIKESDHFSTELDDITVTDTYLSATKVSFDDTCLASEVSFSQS
Chain of Cytochrome P450 2C19 (Homo sapiens) (P33261 whole entry, looked up): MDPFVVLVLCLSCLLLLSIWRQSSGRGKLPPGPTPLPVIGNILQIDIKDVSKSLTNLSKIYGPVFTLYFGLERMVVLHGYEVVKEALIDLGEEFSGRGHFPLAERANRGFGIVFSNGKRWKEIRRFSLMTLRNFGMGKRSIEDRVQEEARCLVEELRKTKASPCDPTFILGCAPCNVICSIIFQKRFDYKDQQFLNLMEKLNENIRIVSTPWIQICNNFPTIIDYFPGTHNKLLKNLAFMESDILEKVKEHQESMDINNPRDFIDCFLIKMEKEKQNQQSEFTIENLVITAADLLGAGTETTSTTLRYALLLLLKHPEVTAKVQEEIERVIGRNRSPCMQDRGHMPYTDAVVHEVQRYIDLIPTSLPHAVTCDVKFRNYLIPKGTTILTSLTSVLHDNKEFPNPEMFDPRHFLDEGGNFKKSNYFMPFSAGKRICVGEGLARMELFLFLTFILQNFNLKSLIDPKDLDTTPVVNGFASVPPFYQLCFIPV
Chain of Nuclear receptor subfamily 1 group I member 2 (Homo sapiens) (O75469 whole entry, looked up): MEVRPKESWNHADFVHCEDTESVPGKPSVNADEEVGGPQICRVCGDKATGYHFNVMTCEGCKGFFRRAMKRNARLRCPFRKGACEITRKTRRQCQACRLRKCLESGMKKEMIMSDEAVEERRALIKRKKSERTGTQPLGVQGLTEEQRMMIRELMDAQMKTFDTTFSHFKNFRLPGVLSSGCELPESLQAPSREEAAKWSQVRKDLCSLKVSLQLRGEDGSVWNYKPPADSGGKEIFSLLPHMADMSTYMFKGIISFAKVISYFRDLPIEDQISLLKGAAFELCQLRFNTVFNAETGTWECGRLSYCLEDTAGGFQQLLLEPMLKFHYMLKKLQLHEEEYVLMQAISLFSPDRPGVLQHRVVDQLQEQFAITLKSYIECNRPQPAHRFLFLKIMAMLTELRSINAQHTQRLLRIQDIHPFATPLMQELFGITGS
Chain of Cytochrome P450 2C9 (Homo sapiens) (P11712 whole entry, looked up): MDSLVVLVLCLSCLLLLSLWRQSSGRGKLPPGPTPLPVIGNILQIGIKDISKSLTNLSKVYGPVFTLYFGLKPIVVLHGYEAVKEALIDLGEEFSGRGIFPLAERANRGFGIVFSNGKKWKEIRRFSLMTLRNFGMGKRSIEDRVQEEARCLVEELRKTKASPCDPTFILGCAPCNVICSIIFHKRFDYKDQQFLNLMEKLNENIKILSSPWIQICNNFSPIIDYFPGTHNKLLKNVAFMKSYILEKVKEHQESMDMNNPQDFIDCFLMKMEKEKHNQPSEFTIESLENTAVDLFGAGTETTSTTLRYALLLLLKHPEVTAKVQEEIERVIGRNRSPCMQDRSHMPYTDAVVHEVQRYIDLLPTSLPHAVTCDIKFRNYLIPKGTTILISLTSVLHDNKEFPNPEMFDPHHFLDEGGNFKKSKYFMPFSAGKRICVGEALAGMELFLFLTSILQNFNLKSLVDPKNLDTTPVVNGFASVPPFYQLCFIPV
Chain of Cytochrome P450 1A2 (Homo sapiens) (P05177 whole entry, looked up): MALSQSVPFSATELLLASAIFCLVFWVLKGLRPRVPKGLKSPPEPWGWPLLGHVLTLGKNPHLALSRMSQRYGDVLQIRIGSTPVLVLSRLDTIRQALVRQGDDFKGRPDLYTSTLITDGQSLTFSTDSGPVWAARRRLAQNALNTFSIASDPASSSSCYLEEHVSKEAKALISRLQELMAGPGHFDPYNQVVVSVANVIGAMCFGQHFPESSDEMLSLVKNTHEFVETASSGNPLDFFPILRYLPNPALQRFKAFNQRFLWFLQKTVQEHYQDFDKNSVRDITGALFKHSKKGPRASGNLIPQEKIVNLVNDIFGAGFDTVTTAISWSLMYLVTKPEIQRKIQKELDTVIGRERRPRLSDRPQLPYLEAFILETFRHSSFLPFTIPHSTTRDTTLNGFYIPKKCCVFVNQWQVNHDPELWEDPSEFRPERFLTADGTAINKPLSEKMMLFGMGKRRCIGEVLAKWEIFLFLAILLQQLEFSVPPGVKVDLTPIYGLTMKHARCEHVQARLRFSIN
Chain of Cytochrome P450 2D6 (Homo sapiens) (P10635 whole entry, looked up): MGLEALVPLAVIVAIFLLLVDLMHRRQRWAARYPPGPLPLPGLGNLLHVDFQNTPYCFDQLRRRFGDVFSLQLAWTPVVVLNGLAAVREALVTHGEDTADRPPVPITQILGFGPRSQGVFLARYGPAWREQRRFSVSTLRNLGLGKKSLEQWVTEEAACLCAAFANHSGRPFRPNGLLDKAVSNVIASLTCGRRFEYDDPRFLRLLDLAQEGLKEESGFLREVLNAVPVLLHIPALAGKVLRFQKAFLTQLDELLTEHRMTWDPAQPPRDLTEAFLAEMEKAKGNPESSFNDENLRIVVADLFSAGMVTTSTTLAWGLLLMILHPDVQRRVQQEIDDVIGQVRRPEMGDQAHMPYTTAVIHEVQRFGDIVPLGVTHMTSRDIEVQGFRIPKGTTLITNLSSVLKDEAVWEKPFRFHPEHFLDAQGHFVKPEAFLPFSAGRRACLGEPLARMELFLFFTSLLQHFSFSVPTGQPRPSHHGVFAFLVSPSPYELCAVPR
Chain of Voltage-gated inwardly rectifying potassium channel KCNH2 (Homo sapiens) (Q12809 whole entry, looked up): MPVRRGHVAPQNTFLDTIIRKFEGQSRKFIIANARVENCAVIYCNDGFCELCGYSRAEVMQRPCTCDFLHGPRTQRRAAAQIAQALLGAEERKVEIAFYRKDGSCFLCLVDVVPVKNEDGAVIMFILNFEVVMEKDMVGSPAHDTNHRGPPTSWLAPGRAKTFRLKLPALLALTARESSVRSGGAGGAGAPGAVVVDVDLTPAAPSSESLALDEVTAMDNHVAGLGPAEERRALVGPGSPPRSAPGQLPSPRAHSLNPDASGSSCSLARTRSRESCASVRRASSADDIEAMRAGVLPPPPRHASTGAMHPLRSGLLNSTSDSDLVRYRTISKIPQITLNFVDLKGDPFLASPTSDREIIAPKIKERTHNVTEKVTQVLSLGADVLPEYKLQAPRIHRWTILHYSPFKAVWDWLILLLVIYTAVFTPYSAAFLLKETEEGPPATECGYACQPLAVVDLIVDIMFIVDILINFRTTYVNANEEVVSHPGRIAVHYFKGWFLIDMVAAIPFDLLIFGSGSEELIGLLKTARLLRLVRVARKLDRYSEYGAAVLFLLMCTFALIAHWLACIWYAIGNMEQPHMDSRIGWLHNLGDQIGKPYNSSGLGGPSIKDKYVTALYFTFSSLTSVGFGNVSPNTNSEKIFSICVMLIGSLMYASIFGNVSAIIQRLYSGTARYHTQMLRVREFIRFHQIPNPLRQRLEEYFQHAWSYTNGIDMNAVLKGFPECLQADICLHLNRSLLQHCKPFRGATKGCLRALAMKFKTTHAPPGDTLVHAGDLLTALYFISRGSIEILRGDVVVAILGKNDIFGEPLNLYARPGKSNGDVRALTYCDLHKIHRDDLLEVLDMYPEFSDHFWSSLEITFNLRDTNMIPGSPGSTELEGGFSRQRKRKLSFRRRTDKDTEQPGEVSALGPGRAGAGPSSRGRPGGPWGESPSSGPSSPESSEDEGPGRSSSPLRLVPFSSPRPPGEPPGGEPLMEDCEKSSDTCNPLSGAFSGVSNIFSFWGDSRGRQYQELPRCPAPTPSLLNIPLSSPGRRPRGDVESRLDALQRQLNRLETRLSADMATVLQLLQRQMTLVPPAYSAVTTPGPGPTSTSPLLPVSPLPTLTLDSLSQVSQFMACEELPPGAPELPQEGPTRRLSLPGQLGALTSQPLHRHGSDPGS

CC[C@@]1(c2ccccc2)NC(=O)N(C)C1=O
inactive: outcome [1] | outcome [2] | Potency [3] | outcome [4] | outcome [5] | Potency [6] | outcome [7] | outcome [8] | Potency [9] | outcome [10] | outcome [11] | Potency [12] | Potency [13] | Potency [14] | Potency [15] | Potency [16]

CCC(C)c1nccnc1OC (stereo unspecified)
inactive: outcome [17] | outcome [2] | Potency [3] | outcome [4] | outcome [5] | Potency [6] | outcome [7] | outcome [8] | Potency [9] | Potency [12] | Potency [18] | Potency [13] | Potency [15] | Potency [16]

O=C1Nc2ccccc2C1=O
inactive: outcome [17] | outcome [2] | Potency [3] | outcome [4] | outcome [5] | outcome [7] | outcome [8] | Potency [9] | Potency [12] | Potency [15] | Potency [16]
active: Potency [14] 39.6 µM

C[Si](C)(C)O[Si](O)(O)O
inactive: outcome [17] | Potency [3] | outcome [4] | outcome [5] | Potency [6] | outcome [7] | outcome [8] | Potency [9] | Potency [12] | Potency [14] | Potency [15] | Potency [16]

C=CCCCCCCCCCCCCCC
active: Potency [18] 18.6 µM
inactive: activity change, negative = cytotoxicity [17] 9.91% [at 15.8 µM] | activity, negative = inhibition [2] 2.16% [at 10.5 µM] | activation [3] -0.0775% [at 11.8 µM] | activity change, negative = cytotoxicity [4] 1.28% [at 19 µM] | caspase activation [5] 1.32% [at 19 µM] | activity change, negative = cytotoxicity [6] 5.54% [at 19 µM] | caspase-3/7 activation [7] 1.16% [at 19 µM] | activity change, negative = cytotoxicity [8] -0.984% [at 19 µM] | activation [9] 1.1% [at 19 µM] | activity change, negative = inhibition [12] -17.7% [at 23.6 µM] | activity change, negative = inhibition [13] -3.74% [at 23.6 µM] | activity change, negative = inhibition [15] 4.07% [at 15.8 µM] | activity change, negative = inhibition [16] -5.46% [at 23.6 µM]

Cc1nnc(C(=O)NC(C)(C)c2nc(C(=O)NCc3ccc(F)cc3)c(O)c(=O)n2C)o1
inactive: outcome [17] | outcome [2] | Potency [3] | outcome [4] | outcome [5] | outcome [7] | outcome [8] | Potency [9] | Potency [12] | Potency [18] | Potency [14] | Potency [16]

O=C(O)Cc1c(Cl)ccc(Cl)c1Cl
inactive: outcome [17] | outcome [2] | Potency [3] | outcome [4] | outcome [5] | outcome [7] | outcome [8] | Potency [9] | Potency [12] | Potency [15]
active: Potency [18] 15.9 µM | Potency [14] 25.2 µM | Potency [16] 12.6 µM

Cc1ccc(S(=O)(=O)NC(=O)NN2CC3CCCC3C2)cc1 (stereo unspecified)
inactive: outcome [1] | outcome [2] | Potency [3] | outcome [4] | outcome [5] | Potency [6] | outcome [7] | outcome [8] | Potency [9] | outcome [10] | outcome [11] | Potency [12] | Potency [18] | Potency [13] | Potency [14] | Potency [15] | Potency [16]

C/C(Cl)=C/CCl
inactive: outcome [17] | outcome [2] | Potency [3] | outcome [4] | outcome [5] | Potency [6] | outcome [7] | outcome [8] | Potency [9] | Potency [12] | Potency [14] | Potency [15] | Potency [16]

CCN(CC)CC
active: Potency [12] 23.6 µM | Potency [18] 59.4 µM
inactive: outcome [17] | outcome [2] | Potency [3] | outcome [4] | Potency [6] | outcome [7] | outcome [8] | Potency [9] | Potency [14] | Potency [15] | Potency [16]
